Among all 2,200 compounds or so, about 480 (22%) were called active. Only a sample is shown. Measured potencies and affinities stand elsewhere. A number with no mark means an inactive call. The rule behind the calls is not given here.
Test: S. Typhimurium GFP fluorescence dose response in modified counterscreen for PhoP regulon inhibitor project (AID 1981);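 note: 0% = induced DMSO wells and 100% = uninduced wells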
Settings: 4 h; series mostly up to 150 µM; inhibition: at the top concentration
For `Nc1nnc(SCCOc2ccc(Br)cc2)s1`, the “inhibition” value was -21.9%. In the case of `c1ccc(-c2cnn3nnnc3n2)cc1`, the “inhibition” value is reported as 15.6%. In the case of `CC(C)CNC(=S)NC1CCCC1`, the “inhibition” value is reported as 0.61%. With `Cc1cc(/C=N/n2cnnc2)c(C)n1-c1ccc(OCc2ccc(F)cc2)cc1` the “inhibition” value was -6.71%. For `COc1ccc(/C=C/c2nc3ccccc3n2Cc2ccccc2OC)cc1`, the “inhibition” value was -5.86%. For `COc1cccc(-n2c(N)c(C(=O)Nc3c(C)n(C)n(-c4ccccc4)c3=O)c3nc4ccccc4nc32)c1`, the “inhibition” value was 24.6%. In the case of `COc1cccc(NC(=S)N/N=C2\CC(C)(C)Oc3ccc(O)cc32)c1`, the “inhibition” value is reported as -4.58%. In the case of `CCc1cc2c(NCCC(=O)O)nc(C)nc2s1`, the “inhibition” value is reported as -5.57%. With `CN1c2ccccc2C(O)=C(C(=O)Nc2ccccc2)S1(=O)=O` the “inhibition” value was -25.7%. With `O=C(Nc1cccc2ccccc12)c1ccc(Cn2cc(Cl)cn2)cc1` the “inhibition” value was -10.6%. With `Cc1cc(C)n(-c2nc(NCCN(C)C)c3c4c(sc3n2)CCCC4)n1` the “inhibition” value was 16.5%. For `Cc1ccc(-c2nnn(CC(=O)Nc3ccccc3-c3ccccc3)n2)c(-n2cnnn2)c1`, the “inhibition” value was -20.2%. With `N#Cc1ccc(COC(=O)c2ccc3c(=O)[nH]c(CN4CCOCC4)nc3c2)cc1` the “inhibition” value was -16.6%. For `O=c1[nH]c(CN2CCCCC2)nc2ccccc12`, the “inhibition” value was -0.84%. In the case of `c1ccc(COc2cccc(CN3CCN(c4ccccn4)CC3)c2)cc1`, the “inhibition” value is reported as -14.2%. With `Cc1cc(C(C)c2ccccc2)c(O)c(CN2CCOCC2)c1C` (centres undefined) the “inhibition” value was 4.28%. For `CC1C(C#N)=C(N)OC2=C1C(=O)CCC2` (centres undefined), the “inhibition” value was 1.35%. With `COc1ccc(C2C(C#N)=C(N)OC3=C2C(=O)CCC3)cc1Cn1cc([N+](=O)[O-])cn1` (centres undefined) the “inhibition” value was 15.4%. For `CCN(CC)CCCn1c(=S)[nH]c2cc(OC)c(OC)cc2c1=O`, the “inhibition” value was -0.94%. For `Cn1c(CO)cnc1SCc1ccc([N+](=O)[O-])cc1`, the “inhibition” value was -0.6%. In the case of `COc1ccccc1Nc1nc(-c2c(C)[nH]c3ccccc23)cs1`, the “inhibition” value is reported as 24.6%. With `CCc1ccc(OCC(=O)Nc2ccc(-c3cc4ccccc4oc3=O)c(OC)c2)cc1` the “inhibition” value was 2.11%. In the case of `COc1ccc2oc(=O)cc(C)c2c1`, the “inhibition” value is reported as 11.9%. With `COc1ccc(S(=O)(=O)n2ccc(-c3ccc(OCCN(C)c4ccccn4)cc3)n2)cc1` the “inhibition” value was -16.7%. In the case of `OCCNc1ccc(Cl)cc1`, the “inhibition” value is reported as -9.47%. For `NNC(=S)Nc1ccc(Cl)cc1`, the “inhibition” value was 6.57%. With `Cc1ccc(S(=O)(=O)NC2c3cccc4cccc(c34)C2Sc2n[nH]c(N)n2)cc1` (centres undefined) the “inhibition” value was 13.9%. With `Brc1ccc(-c2cnc3n2CCCC3)cc1` the “inhibition” value was 15.1%. With `CCCNC1=C(C)C(=O)C2=C(C1=O)C(COC(N)=O)[C@]1(OC)C3NC3CN21` (some centres undefined) the “inhibition” value was 32.6%. With `Cc1ccc(S(=O)(=O)c2c(N)n(NC(=O)c3ccco3)c3nc4ccccc4nc23)cc1` the “inhibition” value was -0.13%. In the case of `O=C(c1cnsn1)N1CCN(c2ccccc2)CC1`, the “inhibition” value is reported as -1.8%. With `COc1ccc(OC)c(C2C=C(C34CC5CC(CC(C5)C3)C4)NC(=S)N2)c1` (centres undefined) the “inhibition” value was -20%. For `O=C(c1[nH]ncc1-c1ccc(Cl)cc1)C1CO1` (centres undefined), the “inhibition” value was 8.07%. In the case of `O=C(CSCc1cccc(CSCC(=O)Nc2ccc3ccccc3c2)n1)Nc1ccc2ccccc2c1`, the “inhibition” value is reported as -6.02%. With `c1ccc(CSc2nnc(-c3ccncc3)o2)cc1` the “inhibition” value was 1.56%. In the case of `C=CCNc1nnc(Cl)c2ccccc12`, the “inhibition” value is reported as -10.6%. For `S=C(NCc1ccncc1)Nc1ccc(Cl)c(Cl)c1`, the “inhibition” value was -1.3%. In the case of `Cc1cc(-c2csc(NC(=O)c3ccccc3C(F)(F)F)n2)c(C)n1Cc1ccccc1`, the “inhibition” value is reported as 11.7%. For `Cc1ccc2[nH]c3c(NCc4ccco4)ncnc3c2c1`, the “inhibition” value was -2.75%. In the case of `Oc1ccccc1Nc1nc(NCc2ccco2)c2ccccc2n1`, the “inhibition” value is reported as -2.16%. For `c1coc(CNc2ncnc3ccccc23)c1`, the “inhibition” value was 0%. With `Cc1ccc(-c2nc(NCc3cccnc3)c3ccccc3n2)cc1` the “inhibition” value was 0.48%. With `c1ccc(CN2CCN(c3nc(NCc4ccco4)c4ccccc4n3)CC2)cc1` the “inhibition” value was -2.02%. With `Cc1cccc(C(=O)NC(NCc2ccco2)C(Cl)(Cl)Cl)c1` (centres undefined) the “inhibition” value was -6.57%. For `c1ccc(CNc2nc(N3CCN(Cc4ccccc4)CC3)nc3ccccc23)cc1`, the “inhibition” value was -6.01%. In the case of `c1ccc(CNc2ncnc3ccccc23)cc1`, the “inhibition” value is reported as -3.62%. For `O=C(c1ccccc1)N1CCN(c2ccc([N+](=O)[O-])c(NCc3ccco3)c2)CC1`, the “inhibition” value was 0.28%. In the case of `C/C(=N/NC(=O)Cc1cccn1C)c1ccccc1`, the “inhibition” value is reported as 3.18%. For `COc1ccc(NC(=O)CCNS(=O)(=O)c2ccc3c(c2)CCC(=O)N3)cc1`, the “inhibition” value was -0.32%. For `O=C(Nc1nccs1)c1cc(-c2ccco2)nc2ccccc12`, the “inhibition” value was -23.4%. With `Cc1cn([C@H]2C[C@H](N=[N+]=[N-])[C@@H](CO)O2)c(=O)[nH]c1=O` the “inhibition” value was 35.2% [at 75 µM]. In the case of `COc1cccc(-c2nnc3sc(-c4ccc(C)cc4)nn23)c1`, the “inhibition” value is reported as -9.25%. In the case of `CN(CC(=O)N1CCN(c2ccccn2)CC1)S(=O)(=O)c1ccc2ccccc2c1`, the “inhibition” value is reported as -4.15%. In the case of `Cn1nnnc1SCC(=O)NC1CCCCC1`, the “inhibition” value is reported as -10.9%. With `Nc1nnc(SCc2ccc(F)cc2Cl)s1` the “inhibition” value was -15.6%. With `Cn1c(C(O)c2ccc(Br)cc2)nc(Cl)c1Cl` (centres undefined) the “inhibition” value was -13.2%. With `CCC1C2CN(C(C)=O)CC=C2C(C#N)=C(N)C1(C#N)C#N` (centres undefined) the “inhibition” value was 6.02%. With `Clc1ccc(-n2ncc3c(NCc4cccs4)ncnc32)cc1` the “inhibition” value was -17.4%. With `CCn1c(Cc2ccccc2)nnc1SCC(=O)Nc1nc(C)c(C)s1` the “inhibition” value was 0.1%. For `Nc1ccc2oc3ccccc3c2c1`, the “inhibition” value was 16.8%. For `CCOc1cc(C2C(C(=O)OC)=C(C)N=C3SCCC(=O)N32)ccc1OC(C)=O` (centres undefined), the “inhibition” value was -2.17%. For `CCCn1c(/N=C/c2ccc3c(c2)OCO3)nc2ccccc21`, the “inhibition” value was 15.2%. In the case of `Cc1ccc(NS(=O)(=O)c2ccccc2)c2c1CC(C)(C)O2`, the “inhibition” value is reported as -8.98%. For `COc1ccc(NC(=O)C(Sc2nnc(-c3ccncc3)n2-c2ccccc2C)c2ccccc2)cc1Cl` (centres undefined), the “inhibition” value was 8.36%. In the case of `CC(=O)Cn1cnc2sc(-c3ccccc3)cc2c1=O`, the “inhibition” value is reported as 4.67%. With `C/C(=N\Nc1nc2ccccc2[nH]1)c1ccc(Cl)s1` the “inhibition” value was 12.1%. With `C/C(=N\Nc1nc2ccccc2[nH]1)c1cccs1` the “inhibition” value was -5.9%. In the case of `O=S(=O)(c1ccc(N2CCCC2c2nc3ccccc3s2)nc1)N1CCOCC1` (centres undefined), the “inhibition” value is reported as -16.8%. With `O=C(/C=C/c1cccs1)N1CCN(Cc2ccc3c(c2)OCO3)CC1` the “inhibition” value was -9.81%. With `CC(C)(C)NS(=O)(=O)c1ccc(CCC(=O)N2CCOCC2)cc1` the “inhibition” value was -7.62%. With `Cc1cc(C(=O)CSc2nnnn2C)c(C)n1-c1ccc2c(c1)OCCO2` the “inhibition” value was -3.82%. In the case of `COC(=O)c1c(C)oc2ccc(NS(=O)(=O)c3cccs3)cc12`, the “inhibition” value is reported as -14.3%. In the case of `Cc1cc(N/N=C/c2cccc(Cl)c2)nc(NCc2ccccc2)n1`, the “inhibition” value is reported as -17.7%. In the case of `C(=N\N1CCN(Cc2ccccc2)CC1)/c1cccnc1`, the “inhibition” value is reported as -10.5%. For `O=C(Nc1cccc(Cl)c1)C1C2CCC3C(CCC21)C3(Cl)Cl` (centres undefined), the “inhibition” value was -16.9%. For `O=C1CC(c2ccccc2)n2ncnc2N1` (centres undefined), the “inhibition” value was -7.51%. In the case of `Cc1onc(-c2ccccc2)c1C(=O)NC(=S)NNC(=O)c1ccc(O)cc1O`, the “inhibition” value is reported as 15.5%. In the case of `O=C(NC(NC(=S)Nc1ccc(Cl)cc1)C(Cl)(Cl)Cl)c1ccco1` (centres undefined), the “inhibition” value is reported as -10.4%. With `CCn1c(N)[n+](CC(=O)Nc2ccc(SC(F)F)cc2)c2ccccc21` the “inhibition” value was -16.1%. For `FC(F)Oc1ccc(NC(=S)NCc2nc3ccccc3[nH]2)cc1`, the “inhibition” value was 3.22%. In the case of `Cc1ccc2[nH]c3c(NCc4ccccc4)ncnc3c2c1`, the “inhibition” value is reported as -12.9%. With `COC(=O)N1CCN(c2ccc(Cl)c(Cl)c2)CC1` the “inhibition” value was -3.97%. With `Brc1ccc2nc3c(n2c1)CCCC3` the “inhibition” value was 10.4%. In the case of `CC(=O)Nc1ccc(C(=O)Nc2nc(-c3cc(C)n(Cc4ccccc4)c3C)cs2)cc1`, the “inhibition” value is reported as -1.17%. For `Cc1ccccc1Nc1nc(-c2sc(NC(=O)c3cccc(Cl)c3)nc2C)cs1`, the “inhibition” value was 30.6%. In the case of `CC(C)Cc1oc(C(=O)O)cc1CN`, the “inhibition” value is reported as 10.4%. With `Nc1nc(C2CCCCC2)cs1` the “inhibition” value was -11.9%. In the case of `CCN(CC(=O)Nc1ccc(N2CCOCC2)cc1)Cc1nc2ccccc2c(=O)[nH]1`, the “inhibition” value is reported as -1.37%. For `COc1ccc(OC)c(/C=N/NC(=O)c2cc3c(OC)c(OC)ccc3[nH]2)c1`, the “inhibition” value was -13.9%. With `COc1ccc(OC)c(/C=N/NC(=O)Cc2nc3ccccc3[nH]2)c1` the “inhibition” value was 8.7%. In the case of `C#CCOc1c(Cl)cc(/C=N/O)cc1OC`, the “inhibition” value is reported as -8.22%. In the case of `Cc1nn(-c2ncc(C(F)(F)F)cc2Cl)c(=O)n1-c1cccc(Cl)c1`, the “inhibition” value is reported as -20.8%. With `Cc1ccc(C)n1-c1cccc(N)c1` the “inhibition” value was 8.69%. With `O=S1(=O)CC(O)C(Nc2ccccc2Cl)C1` (centres undefined) the “inhibition” value was 0.99%. With `COc1ccccc1NC(=O)Cn1nnc(-c2ccccc2NC(=O)c2cccs2)n1` the “inhibition” value was -1.7%. For `CCN(CC)S(=O)(=O)c1cccc(NC(=O)Nc2cccc(C(F)(F)F)c2)c1`, the “inhibition” value was 4.19%. For `Fc1cc(Br)ccc1NC(=S)Nc1ccccc1`, the “inhibition” value was -7.83%. For `COC(=O)Cc1ccc(NC(=S)N2CCN(c3ccc(F)cc3)CC2)cc1`, the “inhibition” value was 12.2%. With `O=S(=O)(Nc1ccc2ccccc2c1)c1ccccc1` the “inhibition” value was -3.83%. With `Cc1scc(C(=O)O)c1-c1c(C(=O)O)csc1C` the “inhibition” value was -5.12%. For `O=C(c1ccccc1)c1nc2ccccc2n(CCCn2c(=O)c(C(=O)c3ccccc3)nc3ccccc32)c1=O`, the “inhibition” value was 10.8%. For `CCCn1c(NCc2c[nH]c3ccccc23)nc2ccccc21`, the “inhibition” value was -16.7%. For `CCC(C)N1C(=O)/C(=C/c2ccc3c(c2)CCN3CCCCl)C(=O)NC1=S` (centres undefined), the “inhibition” value was 11.6%. In the case of `COc1ccc(-n2c(=O)c3ccccc3n(CC(=O)Nc3cc(C)on3)c2=O)cc1OC`, the “inhibition” value is reported as -6.76%. For `CCn1c2ccccc2c2cc(NC(=O)COc3ccccc3)ccc21`, the “inhibition” value was -7.07%. For `CCCSc1nc(N2CCCC2)c2c(c1C#N)CC(C)(C)OC2`, the “inhibition” value was 3.09%. In the case of `c1nc(N2CCC3(CC2)OCCO3)c2c3c(sc2n1)CCCC3`, the “inhibition” value is reported as -0.83%. In the case of `C=CCc1ccccc1OCC(O)CN1CCN(CCN2C(=O)c3cccc4cccc(c34)C2=O)CC1` (centres undefined), the “inhibition” value is reported as 8.96%. For `COc1ccc([N+](=O)[O-])cc1N(CC(O)Cn1nnc2ccccc21)S(=O)(=O)c1ccc(C)cc1` (centres undefined), the “inhibition” value was 8.93%. For `Cc1ccc(/C(O)=C2\C(=O)C(=O)N(CC(C)O)C2c2cccc(F)c2)cc1` (centres undefined), the “inhibition” value was -24.2%. With `COc1ccc(C2CC(c3ccccc3)=NN2C(=O)COC(=O)c2cccnc2)cc1` (centres undefined) the “inhibition” value was -4.41%. In the case of `CCOC(=O)/C=C1\SCC(=O)N1CC(=O)NC1CCCCC1`, the “inhibition” value is reported as 5.36%. For `COC(=O)c1ccc2c(=O)n(CCN3CCOCC3)c(SCC(=O)C(C)(C)C)nc2c1`, the “inhibition” value was -14.9%. For `Cc1nn(-c2ccccc2)c(N2CCCC2)c1/C=N/Nc1ccc(S(N)(=O)=O)cc1[N+](=O)[O-]`, the “inhibition” value was 38%.

Source: PubChem BioAssay AID1981 (Southern Research Specialized Biocontainment Screening …, 2009)
